# A selection: hits, their analogues and other compounds. The true share with any hit is near 19%.
# DT40 TDP1 no CPT = qHTS for Inhibitors of human tyrosyl-DNA phosphodiesterase 1 (TDP1): qHTS in cells in absence of CPT; DT40 Tdp1-/- hTDP1 cells, no CPT, ATP luminescence, 48 h; Potency, µM (doses to about 46.2 µM), without a hit: at the top dose activity change, negative = growth inhibition, actives largely listed as inhibitors; 420,000 compounds, 15% hits; further: potency means the concentration at half of the fitted maximal effect; on the % scale 0 is the no-effect control and ±100 the full control effect; nearly all actives have a fitted effect of over 55% in size
#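 Chicken DT40 Tdp1-/- cells stably complemented with human TDP1 were seeded at 400 cells/well with DMSO in place of 20 nM camptothecin. After compound pinning, cells grew at least 48 hr at 37 °C; viability read by CellTiter-Glo luminescence.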
# S-ASM inh = human S-ASM enzyme inhibition. P17405. placental ASM, HMU-PC fluorogenic substrate, 60 min. Potency, µM (highest dose often 57.5 µM), for the others: top-dose activity change, negative = inhibition, usual class: inhibitors. 340,000 compounds, 0.006% hits. AID 504937; further: potency means the concentration at half of the fitted maximal effect
# Target sequence (P17405 47-631 limits assumed): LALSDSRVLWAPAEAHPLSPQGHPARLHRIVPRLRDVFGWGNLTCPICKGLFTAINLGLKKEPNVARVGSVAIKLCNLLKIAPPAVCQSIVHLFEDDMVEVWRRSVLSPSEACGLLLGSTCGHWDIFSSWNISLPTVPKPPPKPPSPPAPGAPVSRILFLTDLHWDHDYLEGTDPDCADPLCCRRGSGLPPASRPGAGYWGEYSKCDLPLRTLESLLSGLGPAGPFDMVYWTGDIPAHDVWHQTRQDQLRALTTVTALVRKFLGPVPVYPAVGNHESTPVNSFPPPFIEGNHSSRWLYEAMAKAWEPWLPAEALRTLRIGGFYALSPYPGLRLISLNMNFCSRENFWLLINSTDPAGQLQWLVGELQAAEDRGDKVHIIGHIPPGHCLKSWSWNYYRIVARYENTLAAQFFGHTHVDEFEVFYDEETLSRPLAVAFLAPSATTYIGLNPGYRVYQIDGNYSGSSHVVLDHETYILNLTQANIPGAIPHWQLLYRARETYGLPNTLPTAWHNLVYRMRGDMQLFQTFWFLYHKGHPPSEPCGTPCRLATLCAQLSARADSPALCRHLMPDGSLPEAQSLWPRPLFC
#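 Human placenta-derived ASM preincubated with compound 10 min at room temperature, then reacted with 9 uM (final) fluorogenic HMU-PC substrate for 60 min at 37 C. Stop solution raises pH to 10; fluorescence read at Ex 386/Em 447 nm.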
# HepG2 tox = kills HepG2 cells in TGF-b inhibitor counter-screen | AID 588856 | Potency, µM (series often up to 46.1 µM), without a hit: top-dose activity change, negative = cytotoxicity, most hits filed as cytotoxic | 410,000 compounds, 0.76% hits | HepG2 CAGA-GFP viability, ATP luminescence, 18 h; further: potency means the concentration at half of the fitted maximal effect
#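 CellTiter-Glo luminescence gave cytotoxicity after 18 hours at 37 degrees C. The cells were HepG2 CAGA-GFP in 1% FBS DMEM, stimulated with 500 pg/mL TGF-beta after compound addition. %Activity was normalised to no-cell wells (complete cell-killing) and DMSO (no toxicity), and curves were fitted and classified.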
# TDP1 cell CPT = DT40-hTDP1 cell growth loss with CPT | chicken DT40 Tdp1-/-;hTDP1 cells + 20 nM CPT, ATP luminescence, 48 h | Potency, µM (highest dose often 46.2 µM), for the others: at the top dose activity change, negative = growth inhibition, most hits filed as inhibitors | 420,000 compounds, 12% hits; further: potency means the concentration at half of the fitted maximal effect; on the % scale 0 is the no-effect control and ±100 the full control effect; nearly all actives have a fitted effect of over 55% in size
#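 Chicken DT40 Tdp1-/- cells stably complemented with human TDP1 were seeded at 400 cells/well in medium containing 20 nM camptothecin, exposed to pin-transferred compounds, and grown at 37 °C for at least 48 hr. Viability was read as ATP luminescence.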
# TGFb SMAD3 inh = TGF-b pathway inhibition. 410,000 compounds, 1.2% hits. Potency, µM (top dose mostly 46.1 µM), without a hit: top-dose activity, negative = inhibition, hits mostly inhibitors. HepG2 CAGA-GFP TGF-b/SMAD3 reporter, GFP fluorescence, 18 h; TGF-beta stimulated, 500 pg/mL final; further: potency means the concentration at half of the fitted maximal effect; on the % scale 0 is the no-effect control and ±100 the full control effect; nearly all actives have a fitted effect of over 65% in size
#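 Smad-responsive CAGA-GFP expression was quantified in HEPG2 cells exposed to compounds and 500 pg/mL final TGF-beta for 18 h at 37 degrees C; unstimulated wells defined full inhibition.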
# IL-1B inflam inh = inflammasome signaling inhibition, IL-1 beta readout; THP-1 LPS/ATP IL-1B secretion, AlphaLISA, 16 h; hits give low values; activity change, % at 57.5 µM; 360,000 compounds, 4.7% hits; in the data active means activity change below about -50%; inconclusive means mostly about -30% to -49%; further: on the % scale 0 is the no-effect control and ±100 the full control effect
#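 Secreted IL-1B measured by AlphaLISA bead assay after 16 h compound exposure of THP-1 cells; compounds (final up to 57.5 uM) added 1 h before LPS (250 ng/mL) and ATP (1.25 mM) stimulation; lower signal means less secretion.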
# An asterisk follows results filed as active; i = inactive; ? = inconclusive; nt = not tested or not shown. Unless noted, the call rests on the fitted dose curve; in most records, active means well fitted curve in the direction sought with a large enough effect; inconclusive means small, poorly fitted or top-dose-only effect, or another doubt; inactive means no such curve, though single readings can be large; an effect the other way counts as inactive or inconclusive.
SMILES,DT40 TDP1 no CPT,S-ASM inh,HepG2 tox,TDP1 cell CPT,TGFb SMAD3 inh,IL-1B inflam inh
Fc1ccc(-n2ncc3c(N4CCN(Cc5ccccc5)CC4)ncnc32)cc1,-21%,nt,-13%,-12%,-3%,nt
CCN1/C(=C/c2ccc3ccccc3[n+]2CCCS(=O)(=O)[O-])C=Cc2cc(C)ccc21,?,-2%,-15%,?,-21%,5
CC(=O)Nc1cccc2c1C(=O)N(c1ccc(OC(C)=O)cc1)C2=O,-12%,2%,5%,2%,10%,17
COc1ccc(C(NC(=O)CN2C(=O)NC3(CCc4ccccc43)C2=O)c2ccc(OC)cc2)cc1 (stereo not drawn),?,-11%,-21%,?,-4%,-64*
COc1ccc(-c2csc3ncnc(Oc4cccc5ccc(C)nc45)c23)cc1,?,-13%,-14%,16µM*,0%,-9
COc1cccc(CNC(=O)C2CCCCN2S(=O)(=O)c2ccc(F)cc2)c1 (stereo not drawn),?,nt,-23%,?,-20%,nt
O=C(Nc1ccccc1N1CCCC1)c1cccc(-c2cc3ccccc3oc2=O)c1,21µM*,-6%,2%,?,0%,-1
CN1CCN(c2ncnc3scc(-c4ccccc4Cl)c23)CC1,9.2µM*,0%,-13%,?,-6%,?
CCN(CC)S(=O)(=O)c1cccc(-c2nnc(SC(C)C(=O)NCCC3=CCCCC3)o2)c1 (stereo not drawn),26µM*,-3%,-6%,?,-15%,-24
O=C(Cc1ccccc1)NC1CC(=O)N(c2ccccc2)C1 (stereo not drawn),6%,nt,-13%,14%,-6%,nt
COc1ccc(Br)cc1C(=O)NC(=S)Nc1ccc(CN2CCOCC2)cc1,13µM*,-12%,-17%,18µM*,-8%,-68*
Cc1ccc(CCNC(=O)c2cccc(Nc3nc4ccccc4nc3-n3nc(C)cc3C)c2)cc1,?,nt,-10%,-25%,?,nt
O=C(CN1CCCCCC1)Nc1ccccc1OC(F)F,-2%,0%,-4%,3%,-4%,59
CN1/C(=C\C(=O)CSc2nnc(N)s2)C(C)(C)c2ccccc21,21µM*,12%,-14%,?,0%,-7
O=C(N/N=C/c1ccc([N+](=O)[O-])o1)c1ccc(O)cc1,2.9µM*,-7%,-95%,2.9µM*,?,63
C=CCn1c(SCC(N)=O)nc2ccccc2c1=O,-27%,nt,-17%,-11%,-5%,nt
CCN(CC)c1ccc2c(-c3ccc(S(=O)(=O)O)cc3S(=O)(=O)[O-])c3ccc(=[N+](CC)CC)cc-3oc2c1,7.3µM*,-6%,-25%,?,32%,28
COc1nc(-c2cnccn2)sc1C,-13%,24%,-11%,9%,-5%,-5
COc1ccccc1-n1cc(C(=O)NCC(=O)N2CCN(Cc3ccccc3)CC2)c2ccccc2c1=O,?,1%,1%,1%,-2%,-1
Cc1ccc(C(=O)c2oc3ccccc3c2NC(=O)COc2ccc(C(C)(C)C)cc2)cc1,-6%,nt,0%,10%,2%,nt
C[C@H]1CN([C@@H](C)CO)C(=O)c2cccc(NC(=O)Nc3ccc(C(F)(F)F)cc3)c2O[C@@H]1CN(C)C(=O)Nc1ccc(F)cc1,5.8µM*,-19%,-89%,5.2µM*,?,1
Oc1ccccc1C=NNc1nc2ccccc2s1,0.052µM*,67%,-44%,0.065µM*,?,?
Cc1cc(NC(=O)CSc2nnc(CNC(=O)c3ccc(F)cc3)o2)no1,-5%,0%,-1%,-4%,-4%,i
CN(C(=O)CSc1nc2sc3c(c2c(=O)n1C)CCC3)C1CCS(=O)(=O)C1 (stereo not drawn),?,-2%,2%,-29%,-21%,66
CC(=O)NCCNc1nc(NCc2ccccc2)nc2ccsc12,?,nt,7%,?,?,89
SMILES,DT40 TDP1 no CPT,S-ASM inh,HepG2 tox,TDP1 cell CPT,TGFb SMAD3 inh,IL-1B inflam inh
S=c1[nH]nc(CCc2ccccc2)n1Cc1ccccc1,?,-2%,0%,-30%,-2%,12
CCOC(=O)[C@H](O)[C@@H](O)c1cccc([C@H](O)[C@@H](O)C(=O)OCC)c1,-9%,5%,0%,-24%,0%,5
Cn1c(/C(C#N)=C/C2CC=CCC2)nc2ccccc21 (stereo not drawn),?,2%,-38%,?,1%,-96*
O=C(NCCc1c[nH]c2ccccc12)Nc1ccccc1,?,-6%,-6%,-5%,-1%,-26
O=C1NC2(CCCCCC2)C(=O)N1Cc1ccc(Cl)cc1Cl,?,-6%,-1%,-12%,-12%,-63*
CSc1nn(Cc2ccccc2C)c(NC(C)=O)c1S(=O)(=O)c1ccc(C)cc1,15µM*,nt,3%,?,?,nt
CCOc1ccc(NC(=O)N2CCN(C(=O)c3nsc4ccccc34)CC2)cc1,?,nt,1%,?,-2%,nt
C=CCN(c1ccccc1)S(=O)(=O)c1ccc2c(c1)NC(=O)C(C)C(=O)N2 (stereo not drawn),1%,0%,1%,7%,2%,14
CCOc1ccc(OCc2ccc(C(=O)N(CC)CC)cc2)cc1,15µM*,-4%,-21%,?,?,0
Cc1cccc(CC(=O)NCC(=O)NCc2cc(=O)n(C)c(=O)n2C)c1,?,4%,15%,12µM*,16%,1
COc1ccccc1-c1nc(NCCN2CCOCC2)c2ccccc2n1,-28%,nt,nt,-28%,nt,nt

# Bioassay records deposited in PubChem by National Center for Advancing Translational Sciences (NCATS).
